This is a sample that favours compounds with a hit; in the whole collection about 4.2% have one here.
PfHsp90 yeast 2: inhibits growth of yeast expressing Plasmodium falciparum Hsp90 | S. cerevisiae expressing PfHsp90, BacTiter-Glo ATP, 48 h; yeast lacking PDR1 and PDR3 efflux regulators | inhibition, % at 9.4 µM | actives 0.32% (n = 310,000);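 active = every replicate shows inhibition above about 80%, whatever the replicate mean, limit read from the data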
NLRP3 yeast inh: inhibitors of NALP3 inflammasome in yeast; AID 2825; actives 0.39% (n = 330,000); Yeast reconstituted NLRP3/ASC/caspase-1, beta-gal luminescence, 24 h; inhibition, % at 10 µM;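 active = inhibition of 50% or more; inactive = inhibition below 50%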
tim23-1 inh: inhibits growth of tim23-1 mutant yeast; S. cerevisiae tim23-1 growth, BacTiter-Glo luminescence, 24 h; inhibition, % at 20 µM; actives 1.3% (n = 330,000);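 active = growth inhibition of the mutant yeast at or above 50%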;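 note: temperature-sensitive mutant grown at 25 °C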
TIM10 inh: growth inhibitors of TIM10 yeast strain. actives 1.4% (n = 330,000). AID 463195. inhibition, % at 10 µM. S. cerevisiae TIM10 strain growth, BacTiter-Glo luminescence, 24 h;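 active = inhibition of 40% or more at the single tested concentration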;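 note: wild-type TIM10 isogenic control strain grown at permissive 25 °C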
tim10-1 inh: tim10-1 yeast growth inhibition; S. cerevisiae tim10-1 ts strain growth, BacTiter-Glo, 24 h; inhibition, % at 20 µM; actives 2.2% (n = 330,000); AID 463190;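 active = inhibition of at least 40%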;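 note: mutant grown at 25 °C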
NALP1 yeast inh: blocks the NALP1 inflammasome reconstituted in yeast; S. cerevisiae NALP1/ASC/caspase-1 growth, X-gal OD620, 72 h; inhibition, % at 10 µM; actives 0.61% (n = 280,000); in the data active = inhibition mostly above about 24%, no sharp cut-off; inactive = mostly below about 32%
tim10-1 confirm: confirmation of tim10-1 mutant yeast growth inhibitors; shares compounds with tim10-1 inh; S. cerevisiae tim10-1 ts strain growth, BacTiter-Glo, 24 h; inhibition, % at 20 µM; actives 56% (n = 7,400);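 active = inhibition of yeast growth at or above a set limit in either of two repeat tests at 20 µM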;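 note: tim10-1 mutant grown at permissive 25 °C to find synthetic lethal compounds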
Hits are given with their value; n = inactive; x = not tested or not shown.

SMILES | PfHsp90 yeast 2 | NLRP3 yeast inh | tim23-1 inh | TIM10 inh | tim10-1 inh | NALP1 yeast inh | tim10-1 confirm
COc1ccc(/C=N/NC(=O)CCCOc2ccc(Cl)cc2Cl)cc1 | n | n | n | n | 47 | n | n
Cc1ccccc1-n1c(-c2csc(C)c2C)n[nH]c1=S | n | n | n | n | n | n | x
CCC(=O)N1CCc2cc(S(=O)(=O)NC(Cc3ccccc3)C(=O)NC3CCCCC3)ccc21 (centres undefined) | n | x | x | x | x | n | x
CCCc1cc(C(=O)NNC(=S)Nc2cccc(C)c2)cs1 | n | n | n | n | 47 | n | n
CSc1ccc(S(=O)(=O)N2CCC(C(=O)N3CCc4ccccc4C3)CC2)cc1 | n | n | n | n | 43 | n | n
CCCOc1ccccc1NC(=O)Nc1ccccc1Cl | n | n | n | n | n | n | x
N#C/C(=C\c1cccnc1)c1nc2c(s1)CCCC2 | n | n | n | n | 43 | n | 32
O=C(COC(=O)CNC(=O)C1CCCCC1)Nc1ccc(Cl)cn1 | x | n | n | n | n | x | x
CC1(c2ccccc2)CC(C)(C)n2c(O)c(C3=NC(=S)NC3=O)c3cccc1c32 (centres undefined) | n | n | n | n | n | x | x
O=C(Nc1ccc(C(=O)N2CCN(c3ccccn3)CC2)cc1)c1ccc(Br)o1 | n | n | n | n | 45.8 | x | n
CCCCc1ccc(NC(=S)NCc2cccc(OC)c2)cc1 | n | n | n | n | 44 | n | n
CN(/N=C/c1cc(Br)cc(Br)c1O)c1ccccc1 | n | n | n | n | 43 | n | 35
CCCOc1ccccc1/C=C1\SC(N2CCCCC2)=NC1=O | n | n | n | n | 42 | n | 33
O=C(O)C(c1ccccc1)C1(O)CCC1 (centres undefined) | n | x | x | x | x | x | x
CCCOc1ccc(/C(O)=C2/C(=O)C(=O)N(CCN(C)C)C2c2ccncc2)cc1 (centres undefined) | n | n | n | n | n | x | x
CCOc1ccc(-n2cc(-c3ccccc3)c3c(=O)[nH]cnc32)cc1 | n | n | n | n | 55 | n | 40
CCc1ccc(/C=C2\Oc3cc(OS(C)(=O)=O)ccc3C2=O)cc1 | n | n | n | n | 40.4 | n | n
CC(C)CCNC(=O)NC(=O)CSc1nnc(COc2ccccc2Cl)o1 | n | n | n | n | 49 | n | n
CCCNC(=O)c1ccc(N2CCC3(CC2)CC(c2ccccc2)=NO3)c(NC(=O)Cc2ccc(F)cc2)c1 | n | n | n | n | n | n | x
Cc1ccc(C)c(S(=O)(=O)N2CCN(C(=O)Cn3c(=O)cnc4ccccc43)CC2)c1 | x | n | n | n | n | x | x
C=C1CCC[C@]2(C)C[C@H]3OC(=O)C(CNC(C)CC)[C@H]3CC12 (some centres undefined) | n | n | n | n | 43 | n | 37
CC(C)Sc1ccccc1C(=O)Nc1ccc2c(c1)n(C)c(=O)n2C | n | n | n | n | n | n | x
Fc1ccc(C(c2nnnn2C2CCCC2)N(Cc2ccco2)CC2CCCO2)cc1 (centres undefined) | n | n | n | n | 52 | n | 42
Cn1cc([N+](=O)[O-])c(C(=O)n2cccn2)n1 | n | n | n | n | n | n | x
CCOc1ccccc1CN1CCN(CC2=Cc3cc(OC)ccc3OC2)CC1CCO (centres undefined) | n | n | n | n | n | n | x
SMILES | PfHsp90 yeast 2 | NLRP3 yeast inh | tim23-1 inh | TIM10 inh | tim10-1 inh | NALP1 yeast inh | tim10-1 confirm
Cc1ccc(CSC2=NCCN2S(=O)(=O)c2ccc(F)cc2)cc1 | n | n | n | n | n | n | x
Cc1cc(C)n(-c2nc(NCCCO)c3c4c(sc3n2)CCCC4)n1 | x | n | n | n | 50.4 | n | n
CCc1cccc(C)c1NC(=S)NCCc1c(C)[nH]c2ccc(C)cc12 | n | n | n | n | 41 | n | n
Cc1ccc(-c2csc(NC(=O)CN3CC(C)OC(C)C3)n2)cc1 (centres undefined) | n | n | n | n | 40 | n | 34
Cc1ccccc1-c1cc(C(=O)NCc2cccc(C(F)(F)F)c2)n(CC2CC(c3cccnc3)=NO2)n1 (centres undefined) | n | n | n | n | n | x | x
CC(C)(O)C#Cc1ccc(C(=O)N2CCN(c3ccc(Cl)cc3)CC2)cc1 | n | n | n | n | 49 | n | 40
CCCCCC(O)(c1ccc(OCC)cc1)C(CN1CCOCC1)c1ccccc1 (centres undefined) | n | n | n | n | n | n | x
CCCn1nc(NC(=O)c2cccs2)c2cc3cc(C)ccc3nc21 | n | n | n | n | 41 | x | 31
CCOC(=O)[C@H]1[C@H]2COc3ccc(OC)cc3[C@@H]2N2C(=O)c3cc(OC)c(OC)cc3NC(=O)[C@@]12C | n | n | n | n | n | x | x
CCCc1cc(-c2nc(N)ncc2-c2csc(C)n2)c(O)cc1OC | n | n | n | n | 43.0 | n | n
CCOC(=O)c1ccc(N2C(=O)CC(C(=O)OC)=C2C)cc1 | n | n | n | n | 54 | n | 38
Cn1c(CCn2ccccc2=O)nc2cc(NC(=O)COc3ccccc3)ccc21 | n | n | n | n | n | n | x
CCOC(=O)c1ccc(N2C(=O)C=CC2=O)cc1 | 130 | n | n | n | 82 | 108 | 92
CN(Cc1ccccc1)C(=O)CSc1nc2c(c(C(F)(F)F)n1)CCc1ccccc1-2 | n | n | n | n | 44 | x | n
CCOC(=O)c1sc(=NC(=O)c2ccccc2Br)n(C)c1C | n | n | n | n | n | n | x
Nc1c2c(nc3ccccc13)CSCC2 | n | n | n | n | n | x | x
Cc1csc(SCC(=O)Nc2ccc(Cl)cn2)n1 | n | n | n | n | n | n | x
CC(C)OC(=O)CSc1nnc(-c2cnccn2)n1Cc1ccco1 | n | n | n | n | n | n | x
CCOc1ccc(-c2[nH]ncc2Oc2cccc(OC)c2)c(O)c1 | n | n | n | n | n | n | x
Cc1cc(-c2cc(C(=O)NC3CCCC3)on2)nc(NC2CCCC2)n1 | n | n | n | n | n | x | x
CC(=O)Nc1ccc(NC(=O)c2sc3nc4n(c(=O)c3c2C)CCCCC4)cc1 | n | n | n | n | n | n | x
Cc1ccc2nc(-c3ccc(N4C(=O)CC(N5CCCC(C)C5)C4=O)cc3)sc2c1 (centres undefined) | x | x | x | x | x | n | x
COc1ccc(NC2CCCN(C(=O)c3ccc4[nH]c(C)c(C)c4c3)C2)cc1OC (centres undefined) | n | n | n | n | n | n | x
CCC(C)c1ccc(NC(=O)C2CCCN(c3ncccn3)C2)cc1 (centres undefined) | n | n | n | n | 42 | n | 41
O=C(NCC(c1ccco1)N1CCc2ccccc21)C(=O)Nc1ccc(F)cc1F (centres undefined) | x | n | n | n | n | x | x
CCOC(=O)c1c(-c2ccc(C)o2)csc1NC(=S)NC(=O)N(C)C | n | n | n | n | 55 | n | 45
CCOC(=O)C1CCCN(C2CC(=O)N(c3cccc(C(F)(F)F)c3)C2=O)C1 (centres undefined) | 120 | n | n | n | 56 | 59 | 42
NC(=S)N1OC[C@@H]2COc3ccc4ccccc4c3[C@@H]21 | n | n | n | n | 41 | n | n

Screens deposited in PubChem BioAssay by several laboratories.
